Results as given in PubChem BioAssay AID1981 (Southern Research Specialized Biocontainment Screening …, 2009).
Out of some 2,200 compounds screened, about 480 (22%) were called active. These entries were drawn from the full list. Measured potencies and affinities stand elsewhere. Unmarked numbers belong to inactive results. The rule behind the calls is not given here.

Experiment: S. Typhimurium GFP fluorescence dose response in modified counterscreen for PhoP regulon inhibitor project (AID 1981);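 note: 0% = induced DMSO wells and 100% = uninduced wells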
Details: 4 h; series mostly up to 150 µM; inhibition: at the top concentration

Row | SMILES | inhibition
1 | O=C(c1[nH]ncc1-c1ccc(Cl)cc1)C1CO1 (centres undefined) | 8.07%
2 | O=C(CSCc1cccc(CSCC(=O)Nc2ccc3ccccc3c2)n1)Nc1ccc2ccccc2c1 | -6.02%
3 | c1ccc(CSc2nnc(-c3ccncc3)o2)cc1 | 1.56%
4 | C=CCNc1nnc(Cl)c2ccccc12 | -10.6%
5 | S=C(NCc1ccncc1)Nc1ccc(Cl)c(Cl)c1 | -1.3%
6 | Cc1cc(-c2csc(NC(=O)c3ccccc3C(F)(F)F)n2)c(C)n1Cc1ccccc1 | 11.7%
7 | Cc1ccc(-c2nc(NCc3cccnc3)c3ccccc3n2)cc1 | 0.48%
8 | Cc1cccc(C(=O)NC(NCc2ccco2)C(Cl)(Cl)Cl)c1 (centres undefined) | -6.57%
9 | c1ccc(CN2CCN(c3nc(NCc4ccco4)c4ccccc4n3)CC2)cc1 | -2.02%
10 | Cc1ccc2[nH]c3c(NCc4ccco4)ncnc3c2c1 | -2.75%
11 | c1coc(CNc2ncnc3ccccc23)c1 | 0%
12 | c1ccc(CNc2ncnc3ccccc23)cc1 | -3.62%
13 | Oc1ccccc1Nc1nc(NCc2ccco2)c2ccccc2n1 | -2.16%
14 | c1ccc(CNc2nc(N3CCN(Cc4ccccc4)CC3)nc3ccccc23)cc1 | -6.01%
15 | O=C(c1ccccc1)N1CCN(c2ccc([N+](=O)[O-])c(NCc3ccco3)c2)CC1 | 0.28%
16 | C/C(=N/NC(=O)Cc1cccn1C)c1ccccc1 | 3.18%
17 | COc1ccc(NC(=O)CCNS(=O)(=O)c2ccc3c(c2)CCC(=O)N3)cc1 | -0.32%
18 | O=C(Nc1nccs1)c1cc(-c2ccco2)nc2ccccc12 | -23.4%
19 | Cc1cn([C@H]2C[C@H](N=[N+]=[N-])[C@@H](CO)O2)c(=O)[nH]c1=O | 35.2% [at 75 µM]
20 | COc1cccc(-c2nnc3sc(-c4ccc(C)cc4)nn23)c1 | -9.25%
21 | CN(CC(=O)N1CCN(c2ccccn2)CC1)S(=O)(=O)c1ccc2ccccc2c1 | -4.15%
22 | Cn1nnnc1SCC(=O)NC1CCCCC1 | -10.9%
23 | Nc1nnc(SCc2ccc(F)cc2Cl)s1 | -15.6%
24 | Cn1c(C(O)c2ccc(Br)cc2)nc(Cl)c1Cl (centres undefined) | -13.2%
25 | CCC1C2CN(C(C)=O)CC=C2C(C#N)=C(N)C1(C#N)C#N (centres undefined) | 6.02%

Row | SMILES | inhibition
26 | Clc1ccc(-n2ncc3c(NCc4cccs4)ncnc32)cc1 | -17.4%
27 | CCn1c(Cc2ccccc2)nnc1SCC(=O)Nc1nc(C)c(C)s1 | 0.1%
28 | Nc1ccc2oc3ccccc3c2c1 | 16.8%
29 | CCOc1cc(C2C(C(=O)OC)=C(C)N=C3SCCC(=O)N32)ccc1OC(C)=O (centres undefined) | -2.17%
30 | CCCn1c(/N=C/c2ccc3c(c2)OCO3)nc2ccccc21 | 15.2%
31 | Cc1ccc(NS(=O)(=O)c2ccccc2)c2c1CC(C)(C)O2 | -8.98%
32 | COc1ccc(NC(=O)C(Sc2nnc(-c3ccncc3)n2-c2ccccc2C)c2ccccc2)cc1Cl (centres undefined) | 8.36%
33 | CC(=O)Cn1cnc2sc(-c3ccccc3)cc2c1=O | 4.67%
34 | C/C(=N\Nc1nc2ccccc2[nH]1)c1cccs1 | -5.9%
35 | C/C(=N\Nc1nc2ccccc2[nH]1)c1ccc(Cl)s1 | 12.1%
36 | O=S(=O)(c1ccc(N2CCCC2c2nc3ccccc3s2)nc1)N1CCOCC1 (centres undefined) | -16.8%
37 | O=C(/C=C/c1cccs1)N1CCN(Cc2ccc3c(c2)OCO3)CC1 | -9.81%
38 | CC(C)(C)NS(=O)(=O)c1ccc(CCC(=O)N2CCOCC2)cc1 | -7.62%
39 | Cc1cc(C(=O)CSc2nnnn2C)c(C)n1-c1ccc2c(c1)OCCO2 | -3.82%
40 | COC(=O)c1c(C)oc2ccc(NS(=O)(=O)c3cccs3)cc12 | -14.3%
41 | Cc1cc(N/N=C/c2cccc(Cl)c2)nc(NCc2ccccc2)n1 | -17.7%
42 | C(=N\N1CCN(Cc2ccccc2)CC1)/c1cccnc1 | -10.5%
43 | O=C(Nc1cccc(Cl)c1)C1C2CCC3C(CCC21)C3(Cl)Cl (centres undefined) | -16.9%
44 | O=C1CC(c2ccccc2)n2ncnc2N1 (centres undefined) | -7.51%
45 | Cc1onc(-c2ccccc2)c1C(=O)NC(=S)NNC(=O)c1ccc(O)cc1O | 15.5%
46 | O=C(NC(NC(=S)Nc1ccc(Cl)cc1)C(Cl)(Cl)Cl)c1ccco1 (centres undefined) | -10.4%
47 | FC(F)Oc1ccc(NC(=S)NCc2nc3ccccc3[nH]2)cc1 | 3.22%
48 | CCn1c(N)[n+](CC(=O)Nc2ccc(SC(F)F)cc2)c2ccccc21 | -16.1%
49 | Cc1ccc2[nH]c3c(NCc4ccccc4)ncnc3c2c1 | -12.9%
50 | COC(=O)N1CCN(c2ccc(Cl)c(Cl)c2)CC1 | -3.97%

Row | SMILES | inhibition
51 | Brc1ccc2nc3c(n2c1)CCCC3 | 10.4%
52 | CC(=O)Nc1ccc(C(=O)Nc2nc(-c3cc(C)n(Cc4ccccc4)c3C)cs2)cc1 | -1.17%
53 | Cc1ccccc1Nc1nc(-c2sc(NC(=O)c3cccc(Cl)c3)nc2C)cs1 | 30.6%
54 | CC(C)Cc1oc(C(=O)O)cc1CN | 10.4%
55 | Nc1nc(C2CCCCC2)cs1 | -11.9%
56 | CCN(CC(=O)Nc1ccc(N2CCOCC2)cc1)Cc1nc2ccccc2c(=O)[nH]1 | -1.37%
57 | COc1ccc(OC)c(/C=N/NC(=O)c2cc3c(OC)c(OC)ccc3[nH]2)c1 | -13.9%
58 | COc1ccc(OC)c(/C=N/NC(=O)Cc2nc3ccccc3[nH]2)c1 | 8.7%
59 | C#CCOc1c(Cl)cc(/C=N/O)cc1OC | -8.22%
60 | Cc1nn(-c2ncc(C(F)(F)F)cc2Cl)c(=O)n1-c1cccc(Cl)c1 | -20.8%
61 | Cc1ccc(C)n1-c1cccc(N)c1 | 8.69%
62 | O=S1(=O)CC(O)C(Nc2ccccc2Cl)C1 (centres undefined) | 0.99%
63 | COc1ccccc1NC(=O)Cn1nnc(-c2ccccc2NC(=O)c2cccs2)n1 | -1.7%
64 | Fc1cc(Br)ccc1NC(=S)Nc1ccccc1 | -7.83%
65 | CCN(CC)S(=O)(=O)c1cccc(NC(=O)Nc2cccc(C(F)(F)F)c2)c1 | 4.19%
66 | COC(=O)Cc1ccc(NC(=S)N2CCN(c3ccc(F)cc3)CC2)cc1 | 12.2%
67 | O=S(=O)(Nc1ccc2ccccc2c1)c1ccccc1 | -3.83%
68 | Cc1scc(C(=O)O)c1-c1c(C(=O)O)csc1C | -5.12%
69 | O=C(c1ccccc1)c1nc2ccccc2n(CCCn2c(=O)c(C(=O)c3ccccc3)nc3ccccc32)c1=O | 10.8%
70 | CCCn1c(NCc2c[nH]c3ccccc23)nc2ccccc21 | -16.7%
71 | CCC(C)N1C(=O)/C(=C/c2ccc3c(c2)CCN3CCCCl)C(=O)NC1=S (centres undefined) | 11.6%
72 | COc1ccc(-n2c(=O)c3ccccc3n(CC(=O)Nc3cc(C)on3)c2=O)cc1OC | -6.76%
73 | CCn1c2ccccc2c2cc(NC(=O)COc3ccccc3)ccc21 | -7.07%
74 | CCCSc1nc(N2CCCC2)c2c(c1C#N)CC(C)(C)OC2 | 3.09%
